Results: the supplement of paper PMC8728848
Shown is part of a subset that was picked to be rich in the strongest signals.

Key:
Assay in all cases: glycan array binding signal (z-score within array); higher = stronger binding
Details in all cases: glycan notation: IUPAC condensed, linker removed
[1] = biological target: Gal(b1-4)GlcNAc(b1-3)Gal(b1-4)GlcNAc(b1-3)Gal(b1-4)GlcNAc(b1-3)Gal(b1-4)GlcNAc(b1-3)Gal(b1-4)GlcNAc(b1-2)Man(a1-3)[Gal(b1-4)GlcNAc(b1-3)Gal(b1-4)GlcNAc(b1-3)Gal(b1-4)GlcNAc(b1-3)Gal(b1-4)GlcNAc(b1-3)Gal(b1-4)GlcNAc(b1-2)Man(a1-6)]Man(b1-4)GlcNAc(b1-4)GlcNAc
Outline: (§1)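 Glycan array binding is given as a within-array Z-score, which can be read as non-binding when negative. The arrays, 3228 of them, came from the Consortium for Functional Glycomics database and were retained only where the protein sequence was available. Z-scores were averaged across arrays of the same protein sequence at different concentrations or buffers and across linkers.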

[2] = biological target: Gal6S(b1-4)Glc
Outline: as §1

[3] = biological target: Gal6S(b1-4)GlcNAc
Outline: as §1

[4] = biological target: GalNAc(a1-3)Gal
Outline: as §1

[5] = biological target: GalNAc(a1-3)GalNAc
Outline: as §1

[6] = biological target: GalNAc(b1-3)Gal(a1-4)Gal(b1-4)GlcNAc(b1-3)Gal(b1-4)Glc
Outline: as §1

[7] = biological target: GalNAc(b1-6)GalNAc
Outline: as §1

[8] = biological target: GlcNAc(a1-4)Gal(b1-4)GlcNAc(b1-3)Gal(b1-4)GlcNAc
Outline: as §1

[9] = biological target: GlcNAc(a1-4)Gal(b1-4)GlcNAc(b1-3)Gal(b1-4)[Fuc(a1-3)]GlcNAc(b1-3)Gal(b1-4)[Fuc(a1-3)]GlcNAc
Outline: as §1

[10] = biological target: GlcNAc(b1-2)[GlcNAc(b1-4)]Man(a1-3)[GlcNAc(b1-4)][GlcNAc(b1-2)[GlcNAc(b1-6)]Man(a1-6)]Man(b1-4)GlcNAc(b1-4)GlcNAc
Outline: as §1

[11] = biological target: GlcNAc(b1-3)Gal(b1-4)GlcNAc(b1-3)Gal(b1-4)GlcNAc(b1-2)Man(a1-3)[GlcNAc(b1-3)Gal(b1-4)GlcNAc(b1-3)Gal(b1-4)GlcNAc(b1-2)Man(a1-6)]Man(b1-4)GlcNAc(b1-4)[Fuc(a1-6)]GlcNAc
Outline: as §1

[12] = biological target: Man(a1-3)[Man(a1-6)]Man(a1-6)[Man(a1-3)]Man
Outline: as §1

[13] = biological target: Neu5Ac(a2-3)Gal(b1-3)GalNAc6S
Outline: as §1

[14] = biological target: Neu5Ac(a2-3)Gal(b1-3)[Neu5Ac(a2-6)]GlcNAc(b1-3)[Fuc(a1-3)[Gal(b1-4)]GlcNAc(b1-6)]Gal(b1-4)Glc
Outline: as §1

[15] = biological target: Neu5Ac(a2-3)Gal(b1-4)GlcNAc(b1-2)[Neu5Ac(a2-3)Gal(b1-4)GlcNAc(b1-4)]Man(a1-3)[GlcNAc(b1-4)][Neu5Ac(a2-3)Gal(b1-4)GlcNAc(b1-4)Man(a1-6)]Man(b1-4)GlcNAc(b1-4)GlcNAc
Outline: as §1

[16] = biological target: Neu5Ac(a2-3)Gal(b1-4)[Fuc(a1-3)]GlcNAc(b1-2)Man
Outline: as §1

[17] = biological target: Neu5Ac(a2-6)Gal(b1-4)GlcNAc(b1-2)Man(a1-3)[Man(a1-6)]Man(b1-4)GlcNAc(b1-4)GlcNAc
Outline: as §1

[18] = biological target: Neu5Ac(a2-6)Gal(b1-4)GlcNAc(b1-2)[Neu5Ac(a2-6)Gal(b1-4)GlcNAc(b1-4)]Man(a1-3)[GlcNAc(b1-4)][Neu5Ac(a2-6)Gal(b1-4)GlcNAc(b1-4)Man(a1-6)]Man(b1-4)GlcNAc(b1-4)GlcNAc
Outline: as §1

[19] = biological target: Neu5Ac(a2-6)Gal(b1-4)GlcNAc(b1-6)[Gal(b1-3)]GalNAc
Outline: as §1

[20] = biological target: Neu5Ac(a2-6)GalNAc(b1-4)GlcNAc
Outline: as §1

[21] = biological target: Neu5Ac(a2-8)Neu5Ac(a2-8)Neu5Ac(a2-3)Gal(b1-4)Glc
Outline: as §1

[22] = biological target: Neu5Gc(a2-6)GalNAc
Outline: as §1

B1: OS9-MRH (Homo sapiens), Q13438 (protein)
chain: IPELLSPMRDAPCLLKTKDWWTYEFCYGRHIQQYHMEDSEIKGEVLYLGYYQSAFDWDDETAKASKQHRLKRYHSQTYGNGSKCDLNGRPREAEVRFLCDEGAGISGDYIDRVDEPLSCSYVLTIRTPRLCPHPLLRPPPSAAPQAI
For B1, the “glycan array binding signal (z-score)” value [1] was 2.42, the “glycan array binding signal (z-score)” value [2] was -0.643 and the “glycan array binding signal (z-score)” value [3] was -0.312. For the same binder, the “glycan array binding signal (z-score)” value [4] was 2.81, the “glycan array binding signal (z-score)” value [5] was 3.57 and the “glycan array binding signal (z-score)” value [6] was -1.33. For the same binder, the “glycan array binding signal (z-score)” value [7] was 1.14, the “glycan array binding signal (z-score)” value [8] was -0.159 and the “glycan array binding signal (z-score)” value [9] was 1.12. The “glycan array binding signal (z-score)” value [10] was -1.46, the “glycan array binding signal (z-score)” value [11] was 0.656 and the “glycan array binding signal (z-score)” value [12] was 0.835. For the same binder, the “glycan array binding signal (z-score)” value [13] was 0.458, the “glycan array binding signal (z-score)” value [14] was -0.321 and the “glycan array binding signal (z-score)” value [15] was 0.322. The “glycan array binding signal (z-score)” value [16] was -0.503, the “glycan array binding signal (z-score)” value [17] was -0.807 and the “glycan array binding signal (z-score)” value [18] was -0.99. For the same binder, the “glycan array binding signal (z-score)” value [19] was -0.081, the “glycan array binding signal (z-score)” value [20] was 5.26 and the “glycan array binding signal (z-score)” value [21] was 0.1. The “glycan array binding signal (z-score)” value [22] was 1.14.
